Screening results deposited in PubChem by The Scripps Research Institute Molecular Screening Center.
In the library only some 4.1% were active in any assay of this set; here they are far more common.
NOTCH ag – agonists of NOTCH signaling; NOTCH signaling luciferase reporter cells, luminescence; activation, % at 2.5 µM; hit rate 0.4% among 15,000; AID 434982, 2010; in the data active means activation above about 2.2%
Nox1 inh – inhibitors of human NADPH oxidase 1 (Nox1). Q9Y5S8. inhibition, % at 6.7 µM. AID 1792, 2009. HT29 cells, luminol chemiluminescence ROS. hit rate 0.81% among 16,000
rat GALR2 ag – agonists of rat galanin receptor 2 (GALR2); Galanin receptor type 2 (Rattus norvegicus), O08726; cell-based GALR2 agonist screen; activation, % at 10 µM; hit rate 0.5% among 16,000; AID 833, 2007; in the data active means activation above about 15%
PME-1 Maybridge – inhibitors of human PME-1 in Maybridge library; Protein phosphatase methylesterase 1 (Homo sapiens), Q9Y570; recombinant PME-1, FP-Rh probe fluorescence polarization; inhibition, % at 9 µM; hit rate 0.5% among 16,000; AID 2291, 2010; in the data active means inhibition above about 30%
S1P1 ag – activates the human S1P1 receptor; S1P1 agonist cell-based reporter assay; activation, % at 4.5 µM; Sphingosine 1-phosphate receptor 1 (Homo sapiens), P21453; hit rate 1.5% among 16,000; AID 1044, 2008; in the data active means activation above about 80%
Target sequence (P21453 whole entry, looked up): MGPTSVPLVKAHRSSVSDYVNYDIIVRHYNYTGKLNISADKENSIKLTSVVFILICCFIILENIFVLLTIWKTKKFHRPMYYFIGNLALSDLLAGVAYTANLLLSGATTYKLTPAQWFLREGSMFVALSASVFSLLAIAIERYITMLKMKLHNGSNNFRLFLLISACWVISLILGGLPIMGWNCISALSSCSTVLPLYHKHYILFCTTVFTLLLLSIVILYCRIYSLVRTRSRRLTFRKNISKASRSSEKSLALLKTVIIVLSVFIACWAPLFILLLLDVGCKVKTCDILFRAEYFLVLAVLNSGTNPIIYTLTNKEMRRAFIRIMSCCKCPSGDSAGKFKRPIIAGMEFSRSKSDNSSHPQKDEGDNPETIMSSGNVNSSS
Luminol counter – counter-screen for Nox1 inhibitors: inhibitors of luminol chemiluminescence; inhibition, % at 6.7 µM; hit rate 0.4% among 16,000; HRP/luminol/H2O2 chemiluminescence counterscreen; further: reference of the scale not given here
Numbers without * were called inactive; nt = no result shown. Unless noted, no stated cut-off is given here; in the data, active means inhibition above about 75%; inactive means the rest.

SMILES	NOTCH ag	Nox1 inh	rat GALR2 ag	PME-1 Maybridge	S1P1 ag	Luminol counter
COc1cc(CCC(=O)NNC(=O)C(F)(F)F)cc(OC)c1OC	-1	9	-4	7	-6	-2
O=C(Nc1ccc(Oc2cccc(C(F)(F)F)c2)nc1)c1ccc2c(c1)CCO2	-1	-3	-1	-7	90*	4
CSc1cccc(NC(=S)Nc2cccc(SC)c2)c1	2.5*	-26	-5	6	5	-10
Cc1nc(C(F)(F)F)c(C(=O)NNc2ncc(C(F)(F)F)cc2Cl)s1	0	85*	0	-1	13	6
COc1cc(CCC(=O)NNC(=S)Nc2ccc(F)cc2)cc(OC)c1OC	0	13	-5	1	1	92*
Cc1nc(-c2cc(C#N)c(SCCNS(=O)(=O)c3cccc(C(F)(F)F)c3)nc2C)cs1	-1	-26	-9	-38	-7	3
O=C(Nc1ccccc1)Nc1ccc(Oc2cccc(C(F)(F)F)c2)nc1	-1	-23	-6	-80	87*	0
Cc1cc(C(=O)NNS(=O)(=O)c2cccc3cccnc23)nn1C(C)(C)C	3.2*	-8	-8	4	5	12
O=C(Nc1cccc(C(F)(F)F)c1)Nc1ccc2nonc2c1	-1	-26	-1	3	59	-2
O=C(O)C1CC2(COC(c3ccccc3)OC2)C1C(=O)O (stereo not drawn)	0	-55	-5	-5	7	3
CCOC(=O)/C(C#N)=C/c1cn(-c2ccccc2)nc1-c1ccccc1	0	2	69*	-1	-6	1
O=[N+]([O-])c1cccc(Cl)c1Oc1ccc(S(=O)(=O)N2CCOCC2)cc1	-1	0	-9	33*	0	-2
Cc1cc(C(=O)NNC(=O)c2ccco2)nn1C(C)(C)C	-1	-47	-4	3	0	-1
CSc1cccc(NC(=O)CN2CCN(CC(=O)Nc3cccc(SC)c3)CC2)c1	0	9	-7	10	-2	-6
Cc1[nH]c2ccccc2c1SCc1n[nH]c(=S)n1C	0	7	20*	34*	0	1
COc1ccc(/C=C2/N=C(c3ccccc3)NN(Cc3ccccc3)C2=O)cc1	-1	-102	-7	1	6	2
CC(=O)NNC(=O)c1ccccn1	0	15	-6	6	-8	-6
O=[N+]([O-])c1ccc(SCc2c(F)cccc2Cl)cc1	1	-14	-6	-5	-4	2
N#C/C(=C\c1ccc(C(F)(F)F)cc1)c1csc2ccccc12	nt	-38	-10	-4	-10	1
CC(=O)CC(C)=Nc1ccc(C(F)(F)F)cc1	0	6	-8	-1	2	3
CCOC(=O)/C(C#N)=C/c1ccccc1	0	-25	-5	7	-2	-4
COc1ccc(C(=O)CC(C(=O)c2ccccc2)c2ccccc2)cc1 (stereo not drawn)	0	-8	-10	-2	102*	-6
Cc1ccc(N(C)NC=C(C#N)C#N)nn1	0	-21	-4	2	13	6
Cc1nc(-c2cc(C#N)c(NCc3ccccc3)nc2C)cs1	0	-61	-1	0	85*	3
CNC(=S)NNC(=O)c1ccccn1	nt	87*	-7	1	-2	53
SMILES	NOTCH ag	Nox1 inh	rat GALR2 ag	PME-1 Maybridge	S1P1 ag	Luminol counter
COc1ccc(/C=C(\C#N)C(N)=S)cc1	-1	-56	0	4	109*	8
O=C1c2cccc3c([N+](=O)[O-])ccc(c23)C(=O)N1NCCO	-1	-8	-10	18	22	-1
CC(c1ccccc1)n1c(=O)[nH][nH]c1=S (stereo not drawn)	0	38	-6	1	7	2
O=S(=O)(N=S1CCN(S(=O)(=O)c2ccc(Cl)cc2)CC1)c1ccc(Cl)cc1	0	-84	-5	4	4	1
CCN(CC)c1ccc(N=Nc2ccc(Br)cn2)c(O)c1	-1	41	-10	20	86*	42
CN(NC=C(C#N)C#N)c1ccccc1[N+](=O)[O-]	0	104*	-1	6	-5	-5
O=C(COc1ccccc1)Nc1ccc2c(c1)OCC1CCCN21 (stereo not drawn)	0	-60	-3	-3	-20	3
COc1ccc(C(=O)C=C(C)C)c(O)c1O	0	76*	-6	2	6	41
O=C1c2cccc3c([N+](=O)[O-])ccc(c23)C(=O)N1Cc1cccnc1	-1	-5	-8	33*	-2	-4
